Measured values: PubChem BioAssay (NCATS)
Inconclusive results are not listed. Values without a mark were called inactive. Calls come from the whole dose curve; as a rule, active = well fitted activation curve with a large enough effect; inconclusive = small, poorly fitted or top-dose-only effect; inactive = flat fitted curve, though single readings scatter.

Experiment: Cellular Toxicity (caspase-3) Jurkat (AID 655);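 note: cells exposed to compound for 16 h at 37 °C before reading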
Details: Jurkat caspase-3 activation, luminescence; caspase-3 activation: at 92.2 µM (top of the series), DMSO = 0%, tamoxifen = 100%
From the text: NIH Chemical Genomics Center [NCGC]
NIH Molecular Libraries Screening Centers Network [MLSCN]
National Institutes of Environmental Health Sciences [NIEHS]
National Toxicology Program [NTP]
We have developed a 1536-well cell-based assay for quantitative high throughput screening (qHTS) against a number of cell lines to determine in vitro caspase 3/7 of small molecules. This particular assay uses the Jurkat cell line which is derived from human T cell leukemia.
NCGC Assay Protocol Summary:
The Caspase-Glo 3/7 assay (Promega) is a homogeneous method to measure caspase-3 and caspase-7 activities in cultured cells. The quantitation of caspase 3/7 activity is based on the cleavage of a peptide-aminoluciferin substrate. After caspase cleaves the substrate the free aminoluciferin is liberated and serves as the substrate of luciferase, which generates the light. The luminescent signal is proportional to amount of caspase 3/7 activity present.
Using the Caspase-Glo 3/7 assay, the amount of caspase 3/7 activity was measured in the Jurkat cell line with complete culture medium following compound treatment for 16 hours. The assay was performed in opaque white 1536-well plates. In the screen, tamoxifen and doxorubicin were used as positive controls. Library compounds were measured for their ability to cause the activation of caspase 3/7 in the cell line, as reflected by an increase in luminescence signal, in a concentration-dependent manner. Data were normalized to the controls for basal activity (DMSO only) and 100% stimulation (100 uM tamoxifen). AC50 values were determined from concentration-response data modeled with the standard Hill equation.
qHTS protocol for caspase 3/7 assay in Jurkat cells
[Step] [Parameter] [Value] [Description]
1. Reagent; 5 uL; 5000 Jurkat cells/well
3. Controls; 23 nL; Tamoxifen 0.23 uM to 100 uM & Doxorubicin 7.0 pM to 100 uM
4. Time; 16 hr; 37 °C incubation
5. Reagent; 5 uL; Caspase-Glo 3/7 reagent
6. Time; 20 min; Room Temperature
7. Detection; Luminescence; Viewlux plate reader
Keywords: caspase 3/7, apoptosis, Jurkat cell line, luminescence, NTPHTS, NTPHTS_NCGC, NIEHS, EPA, DSSTox, MLSMR, MLSCN, NIH Roadmap, qHTS, NCGC

Compound	caspase-3 activation
Clc1cccc2ccccc12	0.494%
CCNCC	0.736%
CC(C)[C@]12CC(=O)[C@H](C)[C@H]1C2	0.322%
Cc1cccc(C)c1N	-0.00153%
CCN(N=O)C(N)=O	0.577%
O=[N+]([O-])c1ccc2c3c(cccc13)CC2	0.699%
BrC(Br)Br	-0.161%
O=[N+]([O-])c1ccc(Cl)c(Cl)c1Cl	-0.417%
Cl/C=C\Cl	0.747%
NC1CCC(CC2CCC(N)CC2)CC1 (stereo not given)	0.418%
OCCOCCO	-0.825%
O=[N+]([O-])c1ccccc1-c1ccccc1	0.923%
OCCBr	-0.73%
CC(Cl)(Cl)Cl	-0.991%
FC(Cl)(Cl)Cl	-0.152%
CCBr	-0.439%
OCCCCO	-0.218%
Nc1ccc(Cc2ccc(N)c(Cl)c2)cc1Cl	25.3%
Cc1ccc2c(C)cccc2c1	-1.07%
CCC/C=N/O	-1.14%

Compound	caspase-3 activation
C[N+](=O)[O-]	0.536%
Cl/C=C/CCl	1.51%
c1ccoc1	0.558%
O=NN1CCCCC1	1.18%
Brc1cccc(-c2ccccc2)c1	1.47%
CCCN(CCC)c1c([N+](=O)[O-])cc(C(F)(F)F)cc1[N+](=O)[O-]	2.21%
Cc1ccc([N+](=O)[O-])cc1	-0.655%
Cc1ccc(N=C=O)cc1N=C=O	0.0584%
CC(C)OS(C)(=O)=O	1.6%
CCC[N+](=O)[O-]	-1.47%
O=c1ccc(=O)[nH][nH]1	1.49%
CC(=O)NNc1ccccc1	1.53%
C=CC(=O)OCC(C)C	0.654%
N#CCBr	0.425%
Clc1ccc(C(c2ccccc2Cl)C(Cl)(Cl)Cl)cc1 (stereo not given)	5.05%
O=Cc1ccc2c(c1)OCO2	-0.168%
Clc1cc(Cl)c(Cl)c(Cl)c1	0.108%
CCSC(=O)N1CCCCCC1	0.302%
C=CCCl	0.433%
O=[N+]([O-])c1ccc(O)c([N+](=O)[O-])c1	-6.84%
